# Assay results taken from PubChem BioAssay (Tox21).
# A number with no mark means an inactive call. Records with an inconclusive call do not appear. Entries that show only a call come without a potency. Active and inactive are the calls of the source. Unless noted, calls follow the shape of the dose curve; as a rule, active = well fitted curve in the direction sought with a large enough effect in the repeat runs; inconclusive = weak or mixed curves; inactive = no such curve, though single readings can be large; an effect the other way counts as inactive or inconclusive.
# Legend:
# [1] = A CellTox Green Cytotoxicity Assay to monitor cytotoxicity in HepG2 cells - 8 hour (AID 1224890); also: nearly all actives have a fitted effect of over 45% in size
# Outline: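 Using 1536-well format, dye-containing HepG2 suspension was seeded, allowed 5 h at 37 C/5% CO2, dosed by pintool with compounds, positive and negative controls, and imaged for fluorescence across 40 h.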
# [2] = qHTS assay to identify small molecule antagonists of the estrogen receptor alpha (ER-alpha) signaling pathway using the BG1 cell line in the presence of 0.1 nM 17-beta-estradiol - cell viability counter screen (AID 1259241); also: nearly all actives have a fitted effect of over 40% in size
# Outline: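 VM7Luc4E2 cells (endogenous full-length ER-alpha, 4xERE-luciferase), cultured 5 days in charcoal-stripped serum, exposed to compounds with 0.1 nM 17beta-estradiol (final) for 22 hr at 37C. Viability read in same wells as live-cell protease fluorescence after 30 min.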
# [3] = qHTS assay to identify small molecule antagonists of the androgen receptor (AR) signaling pathway using the MDA cell line in the presence of 0.5 nM R1881 - cell viability counter screen (AID 1259242); also: nearly all actives have a fitted effect of over 45% in size
# Outline: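 Viability of MDA-kb2 cells was multiplexed with the luciferase AR readout; after 16 hr with compounds and R1881 at 0.5 nM final, CellTiter-Fluor fluorescence was recorded.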
# [4] = target: Androgen receptor (Homo sapiens) (UniProt P10275); experiment: qHTS assay to identify small molecule antagonists of the androgen receptor (AR) signaling pathway using the MDA cell line in the presence of 0.5 nM R1881 (AID 1259243); also: nearly all actives have a fitted effect of over 50% in size
# Outline: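 Reporter cells cultured without CO2 receive test chemicals, then 0.5 nM R1881 final; after 16 hr at 37C, ONE-Glo is added and light output recorded.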
# [5] = target: Estrogen receptor (Homo sapiens) (UniProt P03372); experiment: qHTS assay to identify small molecule antagonists of the estrogen receptor alpha (ER-alpha) signaling pathway using the BG1 cell line in the presence of 0.1 nM 17-beta-estradiol (AID 1259244); also: nearly all actives have a fitted effect of over 50% in size
# Outline: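 Estradiol at 0.1 nM (final) stimulates the endogenous ER-alpha of VM7Luc4E2 cells carrying an ERE-driven luciferase; compounds are co-incubated 22 h at 37C and luciferase output quantified by luminescence.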
# [6] = qHTS assay to identify small molecule phospholipidosis (PLD) inducers (AID 1259344; active = well fitted curve in the direction sought with a large enough effect; an effect the other way counts as inactive or inconclusive)
# Outline: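 HepG2 cells grown on collagen I take up LipidTOX Red while exposed to compound for 24 h; after fixation they are imaged at 20x and pit metrics are extracted.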
# [7] = qHTS assay to identify small molecule HDAC inhibitors - cell viability counter screen (AID 1259365); also: series mostly up to about 92 µM; nearly all actives have a fitted effect of over 50% in size
# Outline: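 Wild-type HCT-116 cells, 1,500/well, cultured overnight, then compound-treated 2 h at 37 C. Viability measured as ATP luminescence with CellTiter-Glo after 30 min at room temperature.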
# [8] = qHTS assay to identify small molecule agonists of the sonic hedgehog signaling (Shh) pathway - cell viability counter screen (AID 1259366); also: nearly all actives have a fitted effect of over 50% in size
# Outline: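 NIH/3T3-derived Gli1-Luc reporter cells, 2,000 per well, received compound after 4 h and were treated about 23 h at 37C. Viability measured in the same wells by CellTiter-Fluor fluorescence after 1 h.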
# [9] = qHTS assay to identify small molecule antagonists of the sonic hedgehog signaling (Shh) pathway - cell viability counter screen (AID 1259367); also: nearly all actives have a fitted effect of over 55% in size
# Outline: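 After a 4 hr settling period, 3T3 Gli1-Luc cells were treated with DMSO-dissolved chemicals and conditioned medium, kept 24 hr at 37C in 5% CO2, and assayed for viability by CellTiter-Fluor fluorescence following 1 hr reagent incubation.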
# [10] = qHTS assay to identify small molecule agonists of the sonic hedgehog signaling (Shh) pathway (AID 1259368; calls by dose curve;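 also: NIH/3T3-derived 3T3Gli1-Luc cells carrying a stable Gli1-driven firefly luciferase reporter; series mostly up to about 92 µM; nearly all actives have a fitted effect of over 15% in size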)
# Outline: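 A Gli1 transcriptional response element controlled firefly luciferase in 3T3Gli1-Luc cells. Compounds and a positive control were added 4 hr after plating, and cells were incubated a further 24 hr at 37 C before luminescence detection.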
# [11] = qHTS assay to identify small molecule antagonists of the sonic hedgehog signaling (Shh) pathway (AID 1259369; calls by dose curve; also: nearly all actives have a fitted effect of over 45% in size)
# Outline: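 For antagonist detection, the reporter line received test compounds together with conditioned medium, incubated 24hr at 37 C, 5% CO2, then luminescence was recorded following 30min room-temperature luciferase reagent incubation.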
# [12] = target: Estrogen receptor beta (Homo sapiens) (UniProt Q92731); experiment: qHTS assay to identify small molecule agonists of the estrogen receptor beta (ER-beta) signaling pathway (AID 1259377; active = well fitted activation curve with a large enough effect in the signal ratio in the repeat runs, not every such curve was filed as active; the % refers to the signal ratio)
# Outline: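 ER-beta-UAS-bla HEK293T cells in medium with 2% charcoal-stripped FBS were exposed to compounds for 16 h at 37C. Beta-lactamase reporter activity was read as fluorescence after 2 h with LiveBLAzer B/G FRET substrate at room temperature.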
# [13] = target: Estrogen receptor beta (Homo sapiens) (UniProt Q92731); experiment: qHTS assay to identify small molecule antagonists of the estrogen receptor beta (ER-beta) signaling pathway (AID 1259378; active = well fitted inhibition curve with a large enough effect in the signal ratio in the repeat runs, not every such curve was filed as active; the % refers to the signal ratio)
# Outline: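 ER-beta-UAS-bla HEK293T (GripTite) cells in 2% charcoal-stripped FBS medium were preincubated 6 hr at 37C, dosed with compound, then stimulated with 1 nM E2 (final) for 16 hr; beta-lactamase reporter read by B/G FRET fluorescence after 2 hr substrate loading.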
# [14] = qHTS assay to identify small molecule agonists of the androgen receptor (AR) signaling pathway in the presence of an antagonist - cell viability counter screen (AID 1259379);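 also: MDA-kb2 human breast cancer cells carrying an MMTV luciferase reporter; series mostly up to about 92 µM; nearly all actives have a fitted effect of over 25% in size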
# Outline: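 Seed MDA-kb2 at 3,000 cells/well; incubate 5 hr, 37C, 0% CO2. Add nilutamide to 3.0uM final, then pin compounds at 15 concentrations. Incubate 16 hr. Add CellTiter-Fluor at 15 hr, read fluorescence after 1 hr.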
# [15] = qHTS assay to identify small molecule agonists of the estrogen receptor beta (ER-beta) signaling pathway - cell viability counter screen (AID 1259380); also: nearly all actives have a fitted effect of over 30% in size; also: potency is read from the fitted curve at half-maximal effect
# Outline: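 CellTiter-Glo read, 30 min RT, same wells as bla assay; cells ER-beta-UAS-bla HEK293T; 16 hr compound, 37C; medium 2% charcoal-stripped FBS.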
# [16] = qHTS assay to identify small molecule antagonists of the estrogen receptor beta (ER-beta) signaling pathway - cell viability counter screen (AID 1259382); also: series mostly up to about 92 µM; nearly all actives have a fitted effect of over 55% in size
# Outline: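 In this multiplexed counter screen, cells were seeded at 2,000 per well in medium with 2% charcoal-stripped FBS and incubated 6 hr before compound and 1nM final E2 were added. Sixteen hours later, ATP-based luminescence reported viability.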
# [17] = target: Estrogen receptor (Homo sapiens) (UniProt P03372); experiment: qHTS assay to identify small molecule agonists of the estrogen receptor alpha (ER-alpha) signaling pathway in the presence of an antagonist (AID 1259383; calls by dose curve; also: top concentration of the series differs between compounds; nearly all actives have a fitted effect of over 15% in size)
# Outline: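 Stably transfected VM7Luc4E2 reporter cells, kept 5 days in charcoal-stripped serum, received ICI-182,780 at 10.0nM final before compound addition. Following 22hr incubation at 37C and 5% CO2, luciferase signal was read by luminescence.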
# [18] = qHTS assay to identify small molecule agonists or antagonists of the thyroid stimulating hormone receptor (TSHR) signaling pathway - wild type cell line counter screen (AID 1259384; calls by dose curve)
# Outline: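 Wild-type HEK293 cells were plated 18 h at 37 C/5% CO2, pin-dosed with compound plus Ro20-1724 medium, held 30 min at room temperature, then given cAMP-d2 and anti-cAMP-cryptate; fluorescence was read after 1 h. Fifteen concentrations, triplicate.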
# [19] = qHTS assay to identify small molecule HDAC inhibitors (AID 1259364);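 also: wild-type HCT-116 cells with endogenous class I/II HDAC activity; top concentration of the series differs between compounds; nearly all actives have a fitted effect of over 45% in size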
# Outline: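 Read-out: luminescence of HDAC-Glo I/II reagent, 30 min RT, reflecting class I/II deacetylase activity in whole HCT-116 cells pre-exposed 2 h to DMSO-dissolved compounds.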
# [20] = target: Androgen receptor (Homo sapiens) (UniProt P10275); experiment: qHTS assay to identify small molecule agonists of the androgen receptor (AR) signaling pathway in the presence of an antagonist (AID 1259381; calls by dose curve; also: nearly all actives have a fitted effect of over 15% in size)
# Outline: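 Test compounds at 15 concentrations were incubated for 16hr with MDA-kb2 reporter cells in presence of 3.0uM nilutamide (final). Signal: ONE-Glo luciferase luminescence.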
# Estrogen receptor (Homo sapiens), sequence (P03372 whole entry, looked up): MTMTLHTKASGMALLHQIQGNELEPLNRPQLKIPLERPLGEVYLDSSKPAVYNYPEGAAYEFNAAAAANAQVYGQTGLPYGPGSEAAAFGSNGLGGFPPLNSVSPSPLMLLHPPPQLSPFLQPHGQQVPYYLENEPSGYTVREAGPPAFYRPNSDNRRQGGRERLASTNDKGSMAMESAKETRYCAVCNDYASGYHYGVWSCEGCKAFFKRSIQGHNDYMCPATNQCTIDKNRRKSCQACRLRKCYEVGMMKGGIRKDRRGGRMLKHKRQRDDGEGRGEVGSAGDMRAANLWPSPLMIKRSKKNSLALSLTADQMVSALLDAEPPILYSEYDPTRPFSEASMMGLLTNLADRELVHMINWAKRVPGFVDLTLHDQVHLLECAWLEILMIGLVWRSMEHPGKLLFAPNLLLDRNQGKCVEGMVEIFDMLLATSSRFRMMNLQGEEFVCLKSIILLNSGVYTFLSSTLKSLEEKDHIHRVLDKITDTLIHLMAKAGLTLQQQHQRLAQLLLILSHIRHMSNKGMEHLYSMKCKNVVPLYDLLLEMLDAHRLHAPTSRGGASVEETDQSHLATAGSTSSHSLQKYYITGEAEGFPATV
# Androgen receptor (Homo sapiens), sequence (P10275 whole entry, looked up): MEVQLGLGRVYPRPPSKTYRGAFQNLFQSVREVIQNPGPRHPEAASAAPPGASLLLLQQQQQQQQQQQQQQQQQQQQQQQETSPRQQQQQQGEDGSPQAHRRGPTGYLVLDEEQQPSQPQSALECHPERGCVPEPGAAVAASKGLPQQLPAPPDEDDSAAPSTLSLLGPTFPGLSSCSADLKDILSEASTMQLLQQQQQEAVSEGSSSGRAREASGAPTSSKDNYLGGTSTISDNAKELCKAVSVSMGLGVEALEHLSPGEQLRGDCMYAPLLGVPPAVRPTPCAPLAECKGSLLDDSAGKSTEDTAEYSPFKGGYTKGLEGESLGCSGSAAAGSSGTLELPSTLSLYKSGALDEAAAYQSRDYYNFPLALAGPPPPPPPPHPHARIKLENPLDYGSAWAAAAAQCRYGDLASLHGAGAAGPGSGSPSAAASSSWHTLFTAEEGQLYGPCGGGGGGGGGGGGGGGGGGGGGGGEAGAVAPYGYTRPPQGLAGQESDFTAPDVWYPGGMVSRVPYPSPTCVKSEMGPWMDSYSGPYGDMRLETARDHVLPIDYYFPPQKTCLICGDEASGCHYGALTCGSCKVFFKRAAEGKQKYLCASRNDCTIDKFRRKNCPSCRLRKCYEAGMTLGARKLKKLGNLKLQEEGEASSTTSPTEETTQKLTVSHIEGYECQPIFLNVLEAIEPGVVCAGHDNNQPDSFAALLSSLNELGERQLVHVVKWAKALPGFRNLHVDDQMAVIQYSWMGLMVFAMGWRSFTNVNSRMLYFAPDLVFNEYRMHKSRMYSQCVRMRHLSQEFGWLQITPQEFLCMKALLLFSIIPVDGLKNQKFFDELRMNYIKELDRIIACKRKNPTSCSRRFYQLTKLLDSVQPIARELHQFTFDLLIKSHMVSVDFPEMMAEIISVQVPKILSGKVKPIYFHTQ
# Estrogen receptor beta (Homo sapiens), sequence (Q92731 whole entry, looked up): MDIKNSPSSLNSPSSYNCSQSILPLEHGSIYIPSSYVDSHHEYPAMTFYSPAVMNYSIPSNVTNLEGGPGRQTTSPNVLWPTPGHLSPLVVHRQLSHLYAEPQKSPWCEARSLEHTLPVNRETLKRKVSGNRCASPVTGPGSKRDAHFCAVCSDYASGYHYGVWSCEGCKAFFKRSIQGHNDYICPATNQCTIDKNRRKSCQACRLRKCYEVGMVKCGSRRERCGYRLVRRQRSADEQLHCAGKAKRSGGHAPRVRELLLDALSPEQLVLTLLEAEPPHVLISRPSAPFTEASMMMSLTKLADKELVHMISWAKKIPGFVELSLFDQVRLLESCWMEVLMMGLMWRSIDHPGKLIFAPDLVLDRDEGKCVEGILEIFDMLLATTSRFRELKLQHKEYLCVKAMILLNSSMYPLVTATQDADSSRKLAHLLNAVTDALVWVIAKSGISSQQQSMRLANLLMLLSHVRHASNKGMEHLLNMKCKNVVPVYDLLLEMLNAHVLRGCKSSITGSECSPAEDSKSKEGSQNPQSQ
Structure (SMILES),outcome [1],Potency [2],outcome [3],Potency [4],Potency [5],outcome [6],outcome [7],Potency [8],Potency [9],outcome [10],Potency [11],Potency [12],outcome [13],Potency [14],Potency [15],outcome [16],outcome [17],outcome [18],Potency [19],Potency [20]
O=C(NCCc1c[nH]c2ccccc12)c1cccnc1,inactive,inactive,inactive,inactive,inactive,inactive,inactive,inactive,inactive,inactive,inactive,inactive,inactive,inactive,inactive,inactive,inactive,inactive,,
COc1nccnc1NS(=O)(=O)c1ccc(N)cc1,inactive,inactive,inactive,inactive,,inactive,inactive,inactive,inactive,inactive,,inactive,inactive,inactive,inactive,inactive,,inactive,inactive,inactive
N#Cc1ccc(C(=O)O)cc1,inactive,inactive,inactive,inactive,,,inactive,inactive,inactive,inactive,inactive,inactive,inactive,inactive,inactive,inactive,,,inactive,inactive
O=C(O)c1cc(Cl)cc([N+](=O)[O-])c1Cl,inactive,inactive,inactive,inactive,inactive,,inactive,inactive,inactive,inactive,,,,inactive,inactive,inactive,inactive,inactive,inactive,
O=C(OCC(O)CO)c1ccccc1Nc1ccnc2c(C(F)(F)F)cccc12 (centres undefined),inactive,inactive,inactive,inactive,inactive,,inactive,inactive,inactive,inactive,,,,inactive,,inactive,inactive,inactive,inactive,inactive
O=C(O)C(=O)Cc1ccccc1,inactive,inactive,inactive,inactive,inactive,,inactive,inactive,inactive,inactive,,inactive,inactive,inactive,inactive,inactive,,inactive,inactive,inactive
C=CCCCCCCCCCCCC,inactive,inactive,inactive,inactive,,,inactive,inactive,inactive,inactive,inactive,inactive,inactive,inactive,inactive,inactive,,inactive,inactive,
O=C(O)CCSSCCC(=O)O,inactive,inactive,inactive,inactive,inactive,,inactive,inactive,inactive,inactive,inactive,inactive,inactive,inactive,inactive,inactive,inactive,inactive,inactive,
OCCN(CCO)c1cccc(Cl)c1,inactive,inactive,inactive,inactive,,,inactive,inactive,inactive,inactive,,inactive,inactive,inactive,inactive,inactive,,inactive,inactive,inactive
CCCN1C[C@H](CSC)C[C@@H]2c3cccc4[nH]cc(c34)C[C@H]21,inactive,inactive,inactive,,inactive,inactive,inactive,inactive,inactive,inactive,inactive,inactive,,inactive,,inactive,inactive,inactive,,
C[C@@H](O)[C@H]1C(=O)N2C(C(=O)O)=C(SCCN=CN)C[C@H]12,inactive,inactive,inactive,,inactive,inactive,inactive,inactive,inactive,inactive,,inactive,inactive,inactive,inactive,inactive,inactive,inactive,inactive,
CN(C)C(=O)CNC(=O)Cc1ccccc1,inactive,inactive,inactive,,inactive,inactive,inactive,inactive,inactive,inactive,inactive,inactive,inactive,inactive,inactive,inactive,inactive,inactive,inactive,
CO[C@@H]1[C@@H](OC(N)=O)[C@@H](O)[C@H](Oc2ccc3c(O)c(NC(=O)c4ccc(O)c(CC=C(C)C)c4)c(=O)oc3c2C)OC1(C)C,inactive,inactive,inactive,,inactive,inactive,inactive,inactive,inactive,inactive,inactive,,,inactive,inactive,inactive,inactive,inactive,inactive,
CN(CCOc1ccc(NS(C)(=O)=O)cc1)CCc1ccc(NS(C)(=O)=O)cc1,inactive,inactive,inactive,,inactive,inactive,inactive,inactive,inactive,inactive,inactive,,,inactive,inactive,inactive,inactive,inactive,inactive,
COc1ccc(S(=O)(=O)N2c3ccc(Cl)cc3[C@@](O)(c3ccccc3Cl)[C@H]2C(=O)N2CCC[C@@H]2C(N)=O)cc1OC,inactive,inactive,inactive,,inactive,inactive,inactive,inactive,inactive,inactive,inactive,,,inactive,inactive,inactive,,,inactive,
Cc1cccc(OCC(O)CNC(C)(C)C)c1C (centres undefined),inactive,inactive,inactive,inactive,,,inactive,inactive,inactive,inactive,inactive,,,inactive,13.3 µM (active),inactive,,inactive,inactive,inactive
